In PubChem BioAssay AID2014 (Sanford-Burnham Center for Chemical Genomics, 2009) one finds inhibition data, which are given here for 64 molecules.

For the assay, the target named is Polyadenylate-binding protein 1 (Homo sapiens) (UniProt P11940). Nature of the assay: PABP poly(A) RNA binding inhibitors, primary screen, biochemical, fluorescence polarization, uHTS (AID 2014).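 Also: calls also rest on retests at 20 µM and on dose response follow-up.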 The conditions noted are these: stronger effect = higher value.

In all, about 290,000 compounds went through this assay and about 3,000 (1%) were called active. This is one part of a sample in which actives are shown more often than they occur. No rule for the calls is given here.

Polyadenylate-binding protein 1 (Homo sapiens), sequence (P11940 whole entry, looked up): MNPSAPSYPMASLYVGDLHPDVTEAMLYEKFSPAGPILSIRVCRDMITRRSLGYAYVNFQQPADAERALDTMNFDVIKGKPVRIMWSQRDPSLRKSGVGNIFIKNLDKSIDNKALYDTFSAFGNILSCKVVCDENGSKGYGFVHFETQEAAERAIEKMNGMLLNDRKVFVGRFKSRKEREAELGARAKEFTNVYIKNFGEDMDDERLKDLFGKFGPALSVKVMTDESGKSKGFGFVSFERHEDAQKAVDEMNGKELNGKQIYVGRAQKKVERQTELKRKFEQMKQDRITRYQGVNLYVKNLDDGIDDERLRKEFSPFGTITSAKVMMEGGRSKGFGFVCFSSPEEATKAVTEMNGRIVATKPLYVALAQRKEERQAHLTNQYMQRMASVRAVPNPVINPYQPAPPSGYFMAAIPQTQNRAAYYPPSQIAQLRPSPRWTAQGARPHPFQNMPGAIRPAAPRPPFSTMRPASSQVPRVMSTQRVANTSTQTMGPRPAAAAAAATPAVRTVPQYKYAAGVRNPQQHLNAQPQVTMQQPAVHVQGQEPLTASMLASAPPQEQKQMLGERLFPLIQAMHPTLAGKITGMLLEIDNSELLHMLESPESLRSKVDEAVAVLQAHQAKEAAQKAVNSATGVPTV

For `CC(/C=N/NC(=O)c1ccncc1)=C\c1ccco1`, the inhibition (at 35 µM) is 14.8% (inactive). On to `CN(C(=O)c1ccno1)c1nnc(-c2cccnc2)s1`, for which, under “at 35 µM”, the inhibition is 12% (inactive). Same read-out and setting: with `CSc1nnc(SCc2nc3sc(C(=O)O)c(C)c3c(=O)[nH]2)s1` the figure was 52.9% (active); with `CN(C)c1ccc(S(=O)(=O)NCC(=O)NCC2CCCCC2)cc1[N+](=O)[O-]`, 13.4% (inactive); with `Cn1cccc1/C=C1\SC(=O)N(CC(=O)Nc2ccc(F)cc2)C1=O`, 2.5% (inactive). As to `COc1cc(/C=N\Nc2ccc([N+](=O)[O-])cn2)ccc1OCC(=O)O`, the inhibition (at 35 µM) was 13.3% (inactive). On the same count and under the same terms, under `O=C(O)c1cc(S(=O)(=O)N(Cc2ccccc2)c2cccc(C(F)(F)F)c2)ccc1Cl` stands 7.3% (inactive). As for `CC(=O)c1cnc(SCC(=O)O)nc1C`, the inhibition is 54.3% (active) (at 35 µM) and 68.8% (confirmation repeats, at 20 µM). Turning to `COc1ccc(C(=O)Nc2ccc(C3(C#N)CCCC3)cc2)cc1OC`, the inhibition (at 35 µM) is -5.5% (inactive). On to `Brc1ccccc1CN1CCC(Cc2ccccc2)CC1`, for which the inhibition (at 35 µM) was 0.9% (inactive). In the case of `CCn1nnnc1SCC(=O)Nc1ccc(N(C)C)cc1`, the inhibition (at 35 µM) was 1.4% (inactive). The same measure, in the same setting: under `COc1ccc(CNC(=O)c2cc3c(=O)n4ccccc4nc3n(CC3CCCO3)c2=N)cc1` (configuration not stated) stands -5.2% (inactive). Take `CCc1nnc(NC(=O)/C=C/c2ccc(C)o2)s1`: the inhibition is, setting by setting: (at 35 µM) 4.4% (active); (confirmation repeats, at 20 µM) 56.5%. `COc1ccc(Cc2nnc(SCC(=O)Nc3ccc(C)c(C)c3)o2)cc1OC`: the inhibition (at 35 µM) is -6.8% (inactive). For the molecule `CC(C)Nc1ccc(-n2nc3ccccc3[n+]2[O-])cc1`, the inhibition (at 35 µM) was 1% (inactive). As to `COC(=O)c1cc(NS(=O)(=O)c2ccc3c(c2)c(=O)n(C)c(=O)n3C)cc(C(=O)OC)c1`, the inhibition (at 35 µM) is 3.8% (inactive). Regarding `Cn1c(CCc2ccccc2)nnc1SCC(N)=O`, where the note is “at 35 µM”, the inhibition is -5.2% (inactive). For `CCOC(=O)c1c(C)[nH]c2c1-c1ccccc1C(=O)C2=O`, the inhibition (at 35 µM) was -3.9% (inactive). Take `CC(C(=O)NCCc1ccc(S(N)(=O)=O)cc1)N1C(=O)CC(C)(C)Sc2ccccc21` (configuration not stated): the inhibition (at 35 µM) is -1.3% (inactive). For `Cc1cccc(N=C2NC(=O)/C(=C/c3cn(C)c4ccccc34)S2)c1`, the inhibition (at 35 µM) was -3.5% (inactive). The same measure, in the same setting: with `O=C(CNC(=O)c1ccc(Br)o1)NCC1CCCO1` (configuration not stated) the figure was -3.6% (inactive). With `Cc1cccnc1CC(C)NC(=O)c1cc(COc2cncc(Cl)c2)on1` (configuration not stated), the inhibition (at 35 µM) is -0.2% (inactive). On the same count and under the same terms, under `Cc1ccc2[nH]c3c(c2c1)CN(C(=O)CN1CCN(c2ccccc2)CC1)CC3` stands 90.5% (active); under `O=C(O)c1ccc(-n2nc(-c3ccccc3)c3ccccc3c2=O)cc1`, 8.1% (inactive); under `COc1ccc(CCNC(=O)c2ccccc2OCc2ccccc2)cc1`, -3.4% (inactive). As for `COc1ccc(C(=O)N(C)CC(O)c2ccccc2)cc1OC1CCN(C(C)=O)CC1` (configuration not stated), the inhibition (at 35 µM) is -3.1% (inactive).

With `CC(C)(C)C1C/C(=C/c2ccco2)C(=O)/C(=C/c2ccco2)C1` (configuration not stated), the inhibition is, setting by setting: (at 35 µM) -1.8% (active); (confirmation repeats, at 20 µM) 53.3%. For `COc1ccc(Cl)cc1NC(=O)CCS(=O)(=O)c1cc2c(cc1C)NC(=O)CO2`, the inhibition (at 35 µM) was -1.1% (inactive). `CC(/C=N/NC(=O)c1cc(-c2ccc3ccccc3c2)n[nH]1)=C\c1ccco1`: the inhibition is 9.9% (inactive) (at 35 µM) and 8.9% (confirmation repeats, at 20 µM).

Regarding `Cc1ccc(CCCOC(=O)C[N+]2(C)CCCCC2)cc1`, the inhibition (at 35 µM) is 50.6% (active). Consider `O=C(CC(=O)Nc1ccc(Cl)c(Cl)c1)N/N=C/c1ccc(O)cc1`, for which the inhibition was 51.1% (active) (at 35 µM) and 59.9% (confirmation repeats, at 20 µM). In the case of `CNC(=O)CN1C(=O)NC(c2ccccc2)(c2ccccc2)C1=O`, for the setting “at 35 µM”, the inhibition was -6.2% (inactive). `c1ccc(CCC2=NCCn3cccc32)cc1`: the inhibition (at 35 µM) was 67.5% (active). For the molecule `COC(=O)C1(C)NC(c2ccc(F)cc2)C2C(=O)N(c3ccccc3)C(=O)C21` (configuration not stated), the inhibition (at 35 µM) was 10.8% (inactive).

As for `COc1ccc(OC)c(Nc2nc(-c3ccc(O)c(O)c3)cs2)c1`, for the setting “at 35 µM”, the inhibition was 88.7% (active).

As to `COCCN1C=C2C(=O)C(C)(OC(=O)C3CCCC3)C(=O)C=C2C=C1c1ccsc1` (configuration not stated), the inhibition (at 35 µM) is 61% (active). Turning to `COc1cc(C(F)(F)F)c(C(=O)N(C)c2ccc(Cl)cc2)cn1`, the inhibition (at 35 µM) is -5.6% (inactive).

For the molecule `O=C1c2ccccc2S(=O)(=O)N1Cc1c(F)cccc1Cl`, where the note is “at 35 µM”, the inhibition is 5.7% (inactive). Consider `O=C1CN(C(=O)c2cc(F)cc(F)c2)c2ccccc2N1`, for which the inhibition (at 35 µM) is -2.2% (inactive).

`O=C(Nc1ccc(Br)cc1F)C1CC(=O)N(C2CCCCC2)C1` (configuration not stated): the inhibition (at 35 µM) is -1% (inactive). Turning to `NC(=O)c1c(NC(=O)CSc2nc(N)cc(=O)[nH]2)sc2c1CCCC2`, under “at 35 µM”, the inhibition was 9.6% (inactive). As for `COc1cccc(C(=O)N/N=C(\C)c2cccc(NC(=O)c3ccc(F)cc3)c2)c1OC`, the inhibition (at 35 µM) was -0.8% (inactive). On to `Cc1cc(/C=C2/C(=N)N3C(=NC2=O)SN=C3S(C)(=O)=O)c(C)n1-c1ccccc1`, for which the inhibition (at 35 µM) was -5.5% (inactive) and the inhibition (confirmation repeats, at 20 µM) was 11.8%. As for `O=C(Nc1ncc2c(n1)CC(c1ccco1)CC2=O)c1ccc(Cl)cc1` (configuration not stated), where the note is “at 35 µM”, the inhibition was 65.9% (active). On to `Cc1ccc(NC(=O)CCN2C(=O)c3ccccc3C2=O)cc1C`, for which, under “at 35 µM”, the inhibition was -7.2% (inactive). Turning to `COc1ccc(N=C(C)c2sc3ccccc3c2O)cc1`, the inhibition (at 35 µM) is -3.8% (inactive).

Consider `CCC1(CC)Cc2ccccc2-c2nc(CCl)[nH]c(=O)c21`, for which the inhibition (at 35 µM) was -1.7% (inactive). For the molecule `CC(=O)N1c2ccc(S(=O)(=O)NCCC(=O)N(C)C3CCCCC3)cc2CC1C` (configuration not stated), for the setting “at 35 µM”, the inhibition is 3.5% (inactive). As for `Cc1ccc(CCCOC(=O)C[N+]2(C)CCCC2)cc1`, the inhibition (at 35 µM) was 2.4% (inactive). Still for that read-out and setting: under `CC1CCCCC1NC(=O)CCS(=O)(=O)c1ccc2c(c1)NC(=O)CO2` (configuration not stated) stands 3.9% (inactive).

As for `CCOC(=O)C(C)Sc1nnc(CSc2nc3nc(C)cc(C)n3n2)o1` (configuration not stated), the inhibition (at 35 µM) was 2.5% (inactive). Turning to `Cc1ccc2sc(N(CCN(C)C)C(=O)/C=C/c3cccs3)nc2c1C`, where the note is “at 35 µM”, the inhibition is -1.9% (inactive). On the same count and under the same terms, under `CC(C)(C)OC(=O)NC(Cc1ccccc1)C(=O)NC(CSC1CCCCO1)C(=O)NN` (configuration not stated) stands 1.1% (inactive). With `O=S(=O)(c1ccc(F)cc1)N1CC=C(c2ccccc2)CC1`, the inhibition (at 35 µM) is 4.6% (inactive). Turning to `Cc1c(-c2ccccc2)nc(N)c(C#N)c1-c1cccs1`, under “at 35 µM”, the inhibition is -3.2% (inactive). Take `COCC(=O)N1CCc2ccc(NC(=O)c3ccccc3Cl)cc2C1`: the inhibition (at 35 µM) is 9.8% (inactive). Same read-out and setting: under `O=C(/C=C/c1ccc(Cl)cc1Cl)c1cccnc1` stands -1% (inactive).

Regarding `Cc1cccc(N(C(=O)Cn2nnc(-c3ccc(C)o3)n2)C(C(=O)NC2CCCC2)c2ccncc2)c1` (configuration not stated), the inhibition (at 35 µM) was 11.1% (inactive). `CC(C)(C)NC(=O)CSc1nnc(NC(=O)CCc2ccccc2)s1`: for the setting “at 35 µM”, the inhibition is -1.7% (inactive).

With `NC(=O)c1sc2nc3c(c(-c4ccccc4)c2c1N)CCC3`, where the note is “at 35 µM”, the inhibition is -3.5% (inactive). For `O=C(OCc1cc(Cl)ccc1OC(F)F)c1cccnc1`, the inhibition (at 35 µM) is 16.1% (active) and the inhibition (confirmation repeats, at 20 µM) is 81.2%. As for `COc1ccc(S(=O)(=O)c2c[nH]c(=S)[nH]c2=O)cc1Cl`, for the setting “at 35 µM”, the inhibition is 26% (inactive). Consider `Cc1c(C2=CCN(S(=O)(=O)c3ccc(Cl)cc3)CC2)c2ccccc2n1C`, for which the inhibition was 4.5% (active) (at 35 µM) and 95.9% (confirmation repeats, at 20 µM). On to `CCSc1nc(O)c(C(c2cccc(OC)c2)c2c(O)nc(SCC)[nH]c2=O)c(=O)[nH]1`, for which the inhibition (at 35 µM) is 8.4% (inactive).
